High-throughput results: PubChem BioAssay, Broad Institute
Shn3 3UTR inh: reduces Shn3 3'UTR luciferase signal in osteoblasts; Clone20 osteoblast Shn3 3'UTR firefly luciferase, 24 h; inhibition, % at 12.5 µM; actives 0.52% (n = 360,000); AID 588674;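 active means mean inhibition of at least 75% with every replicate also reaching 75%; inconclusive means mean inhibition at least 75% but some replicate below; inactive means mean inhibition below 75%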;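 further: 0% = median of neutral control wells and 100% = pilot-screen positive control compound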
EWS-Fli inh: blocks EWS/Fli oncoprotein-driven transcription | A673 NR0B1-luciferase reporter, viability-normalised | inhibition, % at 12.6 µM | actives 0.67% (n = 350,000);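 active means mean inhibition of at least 50% after viability correction, with every replicate also passing that limit; inconclusive means mean reaches 50% but only one of two replicates passes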;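 further: firefly luciferase signal divided by Alamar Blue viability fluorescence both relative to DMSO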
MITF TRPM1 inh: reduces MITF-dependent TRPM1 promoter luciferase signal; SK-MEL-5 TRPM1 promoter luciferase, 24 h; actives 0.83% (n = 330,000); inhibition, % at 12.5 µM;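 active means mean inhibition across replicates of 60% or more, whatever share of single replicates reaches that level; inconclusive means some that reach 60%, reason not given; inactive means mean inhibition across replicates below 60%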
LGR2 inh: inhibitors of bursicon-induced Drosophila LGR2 receptor cAMP signaling; HEK293 LGR2, CRE-luciferase, bursicon-stimulated, 4 h; AID 720647; actives 0.35% (n = 380,000); inhibition, % at 9.99 µM;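 active means drop in luminescence signal, shown as inhibition above about 50% in the replicate tests, limit read from the data, passing the limit was not always enough; inconclusive means probably only some replicates passing the limit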;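 further: agonist challenge used bursicon conditioned medium at about half maximal strength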
EBV LMP1 NFkB: inhibitors of Epstein-Barr LMP1-induced NF-kappaB reporter. actives 0.69% (n = 350,000). AID 504558. LMP1-induced NF-kappaB luciferase reporter cells, luminescence. inhibition, % at 12.5 µM; in the data active means inhibition above about 41%; inconclusive means no clear call, values can overlap the other calls;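 further: 0% = neutral control wells and 100% = reference inhibitor control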
PAX8 inh HTS: inhibitors of PAX8 transcriptional activity in RMG-I cells; inhibition, % at 12.6 µM; actives 1.2% (n = 360,000); RMG-I TPO-luciferase reporter, SteadyGlo, 24 h;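 active means mean replicate inhibition at least 60% with every replicate also reaching 60%; inconclusive means only one of the two criteria is met; inactive means mean below 60% and not all replicates reaching 60%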;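 further: luciferase light reporting Pax8 driven TPO promoter activity; plate controls were median of neutral control wells for no effect and mitoxantrone controls for full effect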
* = called active by the depositor; u = inconclusive; x = not tested or not shown. The list is not random: actives were taken first. Their share in the collection is about 2.2%.

SMILES | Shn3 3UTR inh | EWS-Fli inh | MITF TRPM1 inh | LGR2 inh | EBV LMP1 NFkB | PAX8 inh HTS
c1ccc(OCCSc2nnc3sc4ccccc4n23)cc1 | 22 | 60* | 32 | 92* | 70* | x
CCCCCCC(=O)N(O)C1CC(=O)N(c2ccc(C)cc2)C1=O (configuration not stated) | 7 | x | 15 | x | 51* | 9
COc1cccc(C(=O)Nc2sc3c(c2C(=O)O)CCCC3)c1 | 12 | -207 | -10 | -48 | 5 | -12
O=C(c1ccccc1)c1ccc2ccccc2c1 | -19 | -107 | -56 | -78 | -14 | -120
C[C@@H]1CN([C@H](C)CO)S(=O)(=O)c2ccc(C#Cc3ccc(F)cc3)cc2O[C@H]1CN(C)C(=O)NC1CCCCC1 | x | 1 | x | 30 | x | 98*
CN(C)c1cccc(/C=C(\C#N)c2ccccc2)c1 | -39 | 55* | -34 | 12 | -36 | -51
O=C(c1ccncc1)N1C[C@@H]2[C@H](c3ccccc31)[C@H](CO)N2Cc1ccc(F)cc1 | x | 2 | x | 10 | x | 2
CN1C(=O)c2cc(NC(=O)Cc3ccccc3)ccc2OC[C@@H]2O[C@@H](CC(=O)O)CC[C@@H]21 | x | 4 | x | 11 | x | -9
CC(C)CC1NC(=S)N(Cc2ccccc2)C1=O (configuration not stated) | 9 | 15 | 5 | 12 | 7 | 90*
COc1cc(C(=O)NC2CCN(C)CC2)ccc1Nc1ncc2c(n1)N(CCc1ccccc1)CCC(=O)N2C | -37 | 54* | u | 3 | 4 | -64
COc1ccc2c3c(n(C)c2c1)[C@@H](CO)N(C(=O)NC(C)C)CC31CN(C(=O)NC(C)C)C1 | x | 5 | x | 9 | x | x
CCCCn1c(N)c(N(CCC(C)C)C(=O)COC(=O)c2ccc([N+](=O)[O-])s2)c(=O)[nH]c1=O | -5 | 6 | 80* | 5 | -22 | 91*
CCN(C(=O)CSc1nnc(NCc2ccccc2)s1)C1CCS(=O)(=O)C1 (configuration not stated) | -42 | 10 | 0 | -3 | -3 | -8
C/C(=N\NC(=O)C(c1ccccc1)c1ccccc1)c1ccccn1 | 88* | x | x | 25 | 8 | 77*
C#CC(=O)N(c1ccc(OC)cc1OC)C(C(=O)NC1CCCC1)c1cccs1 (configuration not stated) | 83 | 61* | 101* | 97* | 21 | 93*
COC(=O)c1ccccc1S(=O)(=O)NNC(=O)Nc1ccccc1 | -12 | 25 | 10 | 58* | 19 | -3
COc1ccc(C(=O)/C(=C\c2ccco2)N2C=CC=CC2=C(C#N)C#N)cc1 | 97* | x | 96* | x | 10 | x
CC(=O)NC(CCS(C)(=O)=O)C(=O)Nc1ccccc1 (configuration not stated) | -21 | 3 | -11 | -53 | 4 | -30
COc1ccc2c3c(n(C)c2c1)[C@H](CO)N(S(C)(=O)=O)CC31CN(C(=O)C2CCCC2)C1 | x | -4 | x | 22 | x | 4
O=C(C(Br)=Cc1ccccc1)c1ccccc1 | 97* | 58* | 94* | 32 | -28 | 86*
C/C(=C\c1ccccc1F)C(=O)c1c(C)cc(C)[nH]c1=O | -1 | 12 | 19 | 9 | 2 | -24
COc1ccc(C(=O)/C=C/Sc2nc3ccccc3o2)cc1 | x | 55* | 49 | 0 | -18 | 5
C[C@@H]1CN([C@@H](C)CO)C(=O)Cc2cc(NC(=O)CCN3CCOCC3)ccc2O[C@H]1CN(C)Cc1ccc(-c2ccccc2)cc1 | x | 10 | x | -11 | x | -14
COc1cc(NC(=O)c2cccs2)c(C(=O)OCC(=O)c2cc(C)n(-c3ccccc3)c2C)cc1OC | 9 | x | 64* | 60* | 59* | 23
Cc1cc(C(C)(C)C)cc(C)c1Cn1c2[n+](c3ccc(C(F)(F)F)cc31)CCCCC2 | 0 | 40 | 84* | -9 | 0 | 90*
SMILES | Shn3 3UTR inh | EWS-Fli inh | MITF TRPM1 inh | LGR2 inh | EBV LMP1 NFkB | PAX8 inh HTS
Cc1cc(/C=N/n2cnnc2)c(C)n1-c1ccc(Cl)cc1 | -1 | x | 9 | -7 | 3 | 20
S=C1Nc2ccccc2CS1 | 2 | 1 | x | -5 | 4 | 31
C[C@H](C[C@H](O)[C@H]1OC1(C)C)C1=C2C[C@H](O)C3[C@@]4(C)CCC(=O)C(C)(C)C4CC[C@]3(C)[C@@]2(C)CC1 (some centres not stated) | 57 | 1 | 3 | -17 | -4 | 16
Cc1ccc(C(=O)N/N=C/c2cccc(OC(=O)/C=C/c3ccco3)c2)cn1 | -48 | -25 | -28 | -5 | -3 | -141
O=C(C[C@H]1C[C@H]2c3cc(NC(=O)CC4CC4)ccc3O[C@H]2[C@@H](CO)O1)NCc1ccccc1F | x | -12 | x | -8 | x | x
CCC(=O)N(C)C[C@H]1Oc2ncc(C3=CCCC3)cc2C(=O)N([C@@H](C)CO)C[C@@H]1C | x | -5 | x | 3 | x | x
Cc1ccc(-c2csc3ncnc(SCC(=O)Nc4nnc(C)s4)c23)cc1 | 6 | x | -3 | x | 2 | 5
Cc1ccc(S(=O)(=O)N[C@H]2CC[C@H](CCNC(=O)c3ccccc3F)O[C@H]2CO)cc1 | x | -3 | x | -7 | x | -4
C[C@H]1CN([C@@H](C)CO)S(=O)(=O)c2ccc(-c3cccnc3)cc2O[C@H]1CN(C)CC1CCOCC1 | x | 25 | x | 16 | x | -5
Cc1ccccc1NC1=C/C(=N\S(=O)(=O)c2ccc(C(=O)O)cc2)c2ccccc2C1=O | -10 | -21 | 22 | -5 | -13 | 4
O=C1C=C(NCc2ccccc2)CCC1 | -6 | 0 | 11 | -4 | 2 | 74*
COc1ccc(NC(=O)c2sc3ncnc(N4CCN(c5ccccn5)CC4)c3c2C)cc1Cl | 88* | -10 | -7 | 26 | 44* | 39
C[C@H]1CN([C@@H](C)CO)S(=O)(=O)c2ccc(-c3ccc(C#N)cc3)cc2O[C@@H]1CN(C)Cc1cccc(F)c1 | x | 18 | x | 15 | x | 76*
CO[C@@H]1CN(C)C(=O)c2cc(NC(=O)Nc3ccccc3Cl)ccc2OC[C@@H](C)N(Cc2ccccc2C(=O)O)C[C@H]1C | x | 2 | x | -19 | x | -2
CC(C)NC(=O)N(C)C[C@@H]1OCCCC[C@H](C)Oc2ccc(NC(=O)Nc3ccc(C(F)(F)F)cc3)cc2C(=O)N([C@@H](C)CO)C[C@H]1C | x | 5 | x | 20 | x | 63*
O=C(/C=C/c1ccc([N+](=O)[O-])s1)N1CCCCC1 | -6 | 13 | 89* | 4 | -56 | 37
O=C(Cn1ncc(Cl)c(Cl)c1=O)Nc1ccc2c(c1)OCO2 | 66 | 49 | 79* | -9 | -68 | 89*
Cc1nc2ccc([N+](=O)[O-])cc2nc1C | 18 | -2 | 15 | 14 | -3 | -7
N#CC1=C(N)N2C(=C(C#N)C13CCN(Cc1ccccc1)CC3)Nc1ccccc12 | 9 | x | -4 | x | 6 | x
CCCNC(=O)COC(=O)/C=C/c1ccco1 | -27 | -1 | -4 | 3 | -2 | 88*
N#Cc1cccc(-c2ccc([C@@H]3[C@@H]4CN(S(=O)(=O)c5ccc(-c6ccccc6)cc5)C[C@H]3N4)cc2)c1 | x | 74* | x | 5 | x | 41
